Measurements published in ChEMBL document CHEMBL3988442, “University of Dundee, Small-Polar-MMV Screening Library” (2021).

Experiments:
[1] = molecular target: T1, Aspartate--tRNA(Asp/Asn) ligase (Mycobacterium tuberculosis (strain ATCC 25618 / H37Rv)) (UniProt P9WFW3); test: Assay for Asp RNA synthetase-1 from Mycobacterium tuberculosis; type: functional; design: scale not given: direction of the effect not stated beside the values; details: 30 µM; also: in the data most compounds retested in dose-response had high values
T1 sequence (whole entry): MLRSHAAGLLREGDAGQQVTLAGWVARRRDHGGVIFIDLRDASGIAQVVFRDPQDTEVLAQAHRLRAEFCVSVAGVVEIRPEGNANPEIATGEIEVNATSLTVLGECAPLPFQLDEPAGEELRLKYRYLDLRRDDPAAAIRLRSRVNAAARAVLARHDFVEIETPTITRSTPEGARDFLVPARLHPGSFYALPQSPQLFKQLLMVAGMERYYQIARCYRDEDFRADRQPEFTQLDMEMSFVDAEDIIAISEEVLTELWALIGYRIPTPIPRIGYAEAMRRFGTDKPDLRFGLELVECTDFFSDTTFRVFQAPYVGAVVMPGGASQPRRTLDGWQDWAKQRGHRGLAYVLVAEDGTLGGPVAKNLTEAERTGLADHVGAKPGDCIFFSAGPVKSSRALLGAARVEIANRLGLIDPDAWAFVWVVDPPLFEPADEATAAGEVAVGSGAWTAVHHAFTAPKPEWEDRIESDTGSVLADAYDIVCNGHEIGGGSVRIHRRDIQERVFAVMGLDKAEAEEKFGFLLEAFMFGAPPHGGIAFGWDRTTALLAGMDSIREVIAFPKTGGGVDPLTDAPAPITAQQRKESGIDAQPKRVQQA

[2] = molecular target: Shiga toxin 2 (Escherichia coli O157:H7) (UniProt P09385+P09386); test: E. coli 0.157:H7 Shiga Toxin SOP - stx2 screening assay; type: functional; design: scale not given: direction of the effect not stated beside the values; details: 30 µM

Compound | Percent Effect [1] | Percent Effect [2]
CC(NC(=O)NCC1(c2ccccc2)CCC1)c1nncn1C (centres undefined) | 0.759% | 14.9%
O=C(NCC1CC1)Nc1cccc(N2CCN(CC3CC3)CC2)c1 | -1.59% | -38.1%
CCN1CCC2(CC1)CC(NC(=O)N(C)C)c1cc(C)ccc12 (centres undefined) | 2.85% | -28.6%
Cc1n[nH]c(C2CN(CC(=O)NCCc3ccsc3)CCO2)n1 (centres undefined) | -3.33% | 7.26%
O=C(c1ccc(F)cc1F)N1CC[C@H](O)[C@@H](N2CCOCC2)CC1 | 0.28% | -21.2%
O=C(Cc1noc2ccccc12)N1CCCC1c1noc(C2CC2)n1 (centres undefined) | -3.11% | 8.27%
c1nc2c(c(C3CC3)n1)CCN(Cc1ccoc1)CC2 | 2.3% | -14.5%
Cc1nc(CN2CCC3(CCCN(Cc4cnn(C)c4)C3)C2=O)cs1 (centres undefined) | -3.23% | -23.7%
Cc1csc(N2CCCN(C(=O)c3c(C)oc(C)c3C)CC2)n1 | -1.31% | -3.9%
O=C(COc1cccc2c1CCC2=O)NCc1ccccc1F | 10.4% | -7.67%
CC(C)c1nnc2n1CCN(C(=O)c1ccc3cc[nH]c3c1)C2 | -2.98% | 3.97%
O=C(NCC(Cc1cccc(F)c1)N1CCCC1=O)c1ccccc1 (centres undefined) | -2.27% | -0.947%
CCc1noc(C(C)N2CCC(NC(=O)c3ccc(C)s3)CC2)n1 (centres undefined) | 5.23% | -30.1%
Cc1nn(C)c(C)c1C1CCCN1Cc1nc(-c2ccco2)no1 (centres undefined) | -6.56% | -26.9%
CN(C)S(=O)(=O)N1CC[C@]2(C[C@H](Oc3ncccc3F)CO2)C1 | 2.03% | 2.42%
O=C(C1CCCc2[nH]ncc21)N1CCCC1 (centres undefined) | 2.61% | -4.59%
Cc1[nH]c(=O)c(C#N)cc1C(=O)N1C[C@@H](CN2CCCC2)C[C@H](CO)C1 | -2.04% | -3.42%
